Data on 25 compounds can be found in PubChem BioAssay (NCATS).

Assay [1] can be described thus: qHTS Assay for Identifying Gametocytocidal Compounds (AID 743244). Also: potency is read from the fitted curve at half-maximal effect.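 As to max response: actives lower the fluorescent signal which means gametocytes are killed.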 As to conditions: P. falciparum 3D7 stage III-V gametocytes, alamarBlue, 72 h; max response: stronger effect = lower value. In a few lines:
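Viability read-out was resazurin reduction (alamarBlue, 24 h) measured at Ex 525/Em 598 nm. Beforehand, late-stage (III-V) 3D7 P. falciparum gametocytes at 20,000 cells/well were incubated with compound 72 h at 37C under 5% CO2.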

The nature of assay [2]: qHTS assay to identify small molecule inhibitors of chordoma cells - UCH-1 (AID 1259355). Also: nearly all actives have a fitted effect of over 55% in size. Also: potency is read from the fitted curve at half-maximal effect; series mostly up to about 46 µM. The method in brief:
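Luminescent ATP read-out (CellTiter-Glo, 30min at room temperature) measured viability of UCH-1 cells exposed for 48hr to test drugs at 15 concentrations, co-dosed with a five-agent combination of auranofin, camptothecin, doxorubicin, rubitecan and topotecan.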

Assay [3] is described as follows: qHTS assay to identify small molecule inhibitors of chordoma cells - UCH-2 (AID 1259356). Also: potency is read from the fitted curve at half-maximal effect.
Assay [4] is described as follows: P-glycoprotein substrates identified in KB-8-5-11 adenocarcinoma cell line, qHTS therapeutic library screen (AID 1346987). Also: nearly all actives have a fitted effect of over 65% in size. Also: potency is read from the fitted curve at half-maximal effect. As to conditions: outcome: dose series up to 44.5 µM unless noted. In a few lines:
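KB-8-5-11: colchicine-selected sub-line of KB-3-1 over-expressing P-gp; assay medium lacked colchicine. 72 h drug exposure at 37 degree C, CellTiter-Glo.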

Assay [5] can be described thus: qHTS assay for cell viability of HEK293 cells (AID 743288). Also: nearly all actives have a fitted effect of over 50% in size. As to conditions: ATP luminescence (CellTiter-Glo), 18 h; max response: stronger effect = lower value. In a few lines:
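Parental HEK293 cells were seeded at 2,000 cells/well, rested at least 5 h at 37 C, then exposed to compounds in DMSO for 18 h at 37 C. Viability was read as ATP-dependent luciferase luminescence after 30 min at room temperature.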

The nature of assay [6]: qHTS assay for cell viability of the p53RE-bla HCT-116 cell line (AID 743292). Also: nearly all actives have a fitted effect of over 55% in size. The method in brief:
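Compound-exposed HCT-116 (p53RE-bla) cells, 4,000 per well, were kept 16 h at 37 C following a 5 h preincubation. Cell number was estimated from total ATP by CellTiter-Glo luminescence read after 30 min at room temperature.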

“And” between values parts separate entries of the source, which are not always exact repeats. Equal values may be shown once. Inconclusive results are not listed. The source made the active and inactive calls. Calls follow the shape of the dose curve; as a rule, active = well fitted curve in the direction sought with a large enough effect; inconclusive = small, poorly fitted or top-dose-only effect, or another doubt; inactive = no such curve, though single readings can be large; an effect the other way counts as inactive or inconclusive.
% is scaled to controls: 0 for no effect and ±100 for the full control effect.

Consider `NC[C@H]1O[C@H](O[C@H]2[C@H](O)[C@@H](O[C@H]3O[C@H](CO)[C@@H](O)[C@H](N)[C@H]3O)[C@H](N)C[C@@H]2N)[C@H](O)[C@@H](O)[C@@H]1O`, for which, in assay [1], the max response was 19.4% (inactive). For the same compound, the Potency entry in assay [2], in assay [3] and in assay [4] was “inactive” throughout.

In the case of `Cc1ccc(S(=O)(=O)O)cc1C`, the max response is 1.6% (inactive) in assay [1] and 0.0836% (inactive) in assay [5]. For the same compound, the call in assay [6] was inactive. Besides, the Potency entry in assay [2], in assay [3] and in assay [4] was “inactive” in each case.

As to `CN[C@@H]1[C@@H](O[C@H]2O[C@H](CO)[C@@H](N)[C@H](O)[C@H]2O)O[C@H]2C[C@@H](N)[C@@H](O[C@H]3[C@H](O)[C@@H](O)[C@H](N)C[C@@H]3N)O[C@@H]2[C@@H]1O`, the max response in assay [1] is 4.88% (inactive). Also, the Potency entry in assay [2], in assay [3] and in assay [4] was “inactive” in each case.

`OCl`: the values for the max response in assay [1] and in assay [5] were 13.5% (inactive) and -19.9% (inactive), respectively. Also, the call in assay [6] was inactive. Also, the Potency entry in assay [2], in assay [3] and in assay [4] was “inactive” in each case.

For `C[C@H](CCC(=O)O)[C@H]1CC[C@H]2[C@@H]3[C@H](O)C[C@@H]4C[C@H](O)CC[C@]4(C)[C@H]3C[C@H](O)[C@]12C`, the max response in assay [1] was -6.23% (inactive); in assay [5], -4.94% (inactive). The outcome in assay [6] was inactive. Further, the Potency entry in assay [2], in assay [3] and in assay [4] was “inactive” in each case.

As for `OB(O)O`, the max response was 7.6% (inactive) in assay [1]; -3.91% (inactive) and 5.45% (inactive) in assay [5]. The result in assay [6] was inactive. Also, the Potency result in assay [2], in assay [3] and in assay [4] was “inactive” throughout.

Take `CC(C)CCC[C@@H](C)[C@H]1CC[C@H]2[C@@H]3CC=C4C[C@@H](O)CC[C@]4(C)[C@H]3CC[C@]12C`: the max response in assay [1] was -0.629% (inactive); in assay [5], -8.56% (inactive). In assay [6], the outcome was inactive. For the same compound, the Potency entry in assay [2], in assay [3] and in assay [4] was “inactive” throughout.

As to `O.O.O.O.O.O.O.O=S(=O)([O-])[O-].[Co+2]`, the max response in assay [1] is 0.797% (inactive); in assay [5], 1.41% (inactive). For the same compound, the call in assay [6] was inactive. Besides, the Potency entry in assay [2], in assay [3] and in assay [4] was “inactive” throughout.

Take `CC(C)(C)CC(C)(C)c1ccc(OCCO)cc1`: the max response is 12.7% (inactive) in assay [1] and -25.1% (inactive) in assay [5]. The outcome in assay [6] was inactive. The Potency entry in assay [2] and in assay [3] was “inactive” in each case. In addition, in assay [4], the Potency is 13 µM (active).

For `NCCO/C=C/[C@H](N)C(=O)O`, the max response in assay [1] is -0.535% (inactive); in assay [5] it was -5.56% (inactive). For the same compound, the compound was called inactive in assay [6]. The Potency entry in assay [2], in assay [3] and in assay [4] was “inactive” in each case.

As to `CCOC(C)OCC`, the max response was 16.8% (inactive) in assay [1] and 7.3% (inactive) in assay [5]. Besides, the compound was classed as inactive in assay [6]. Moreover, the Potency entry in assay [2], in assay [3] and in assay [4] was “inactive” throughout.

Turning to `COC(=O)C(CN)c1c[nH]c2ccc(OC)cc12` (configuration not stated), the max response in assay [1] was -6.34% (inactive). Also, the Potency entry in assay [2], in assay [3] and in assay [4] was “inactive” each time.

As to `O=C(CCCN1CCN2CCCC2C1)c1ccc(F)cc1` (configuration not stated), the max response in assay [1] is 7.46% (inactive). For the same compound, the Potency result in assay [2], in assay [3] and in assay [4] was “inactive” each time.

`CCN(CC)C(=O)[C@]1(c2ccccc2)C[C@@H]1CN`: the max response in assay [1] was -1.74% (inactive). The Potency entry in assay [2], in assay [3] and in assay [4] was “inactive” in each case.

Consider `[O-][N+](=Nc1ccccc1)c1ccccc1`, for which the results for the max response in assay [1] and in assay [5] were 18.6% (inactive) and -0.626% (inactive), respectively. The compound was called inactive in assay [6]. Besides, the Potency result in assay [2], in assay [3] and in assay [4] was “inactive” each time.

Consider `O=C(O)c1cc(N=Nc2ccc(O)c(C(=O)O)c2)ccc1O`, for which the max response in assay [1] was 0.0283% (inactive). Besides, the Potency result in assay [2], in assay [3] and in assay [4] was “inactive” in each case.

For `CO`, the max response was 16% (inactive) in assay [1] and 1.36% (inactive) in assay [5]. Moreover, the result in assay [6] was inactive. Further, the Potency entry in assay [2], in assay [3] and in assay [4] was “inactive” each time.

Turning to `CO/N=C(/C(=O)N[C@@H]1C(=O)N2C(C(=O)O)=C(COC(N)=O)CS[C@H]12)c1ccco1`, the max response in assay [1] was -11% (inactive) and 13.4% (inactive); in assay [5], 2.57% (inactive). Also, in assay [6], the call was inactive. For the same compound, the Potency result in assay [2], in assay [3] and in assay [4] was “inactive” throughout.

On to `OCC(O)CO`, for which the max response is 9.54% (inactive) in assay [1]; 1.91% (inactive) and -2.54% (inactive) in assay [5]. For the same compound, the call in assay [6] was inactive. Further, the Potency entry in assay [2], in assay [3] and in assay [4] was “inactive” in each case.

`C[C@@H]1C/C=C/C=C/C=C/C=C/[C@H](O[C@@H]2O[C@H](C)[C@@H](O)[C@H](N)[C@@H]2O)C[C@@H]2O[C@](O)(C[C@@H](O)C[C@H]3O[C@@H]3/C=C/C(=O)O1)C[C@H](O)[C@H]2C(=O)O`: the max response in assay [1] was 15.6% (inactive). Further, the Potency entry in assay [2], in assay [3] and in assay [4] was “inactive” throughout.

On to `CC/C=C\C/C=C\C/C=C\CCCCCCCC(=O)O`, for which the max response in assay [1] was 13.1% (inactive); in assay [5], -4.87% (inactive). Moreover, the outcome in assay [6] was inactive. Moreover, the Potency entry in assay [2], in assay [3] and in assay [4] was “inactive” in each case.

`CCCC1C(=O)N2C(N(C)C)=Nc3ccc(C)cc3N2C1=O` (configuration not stated): the max response in assay [1] is 6.87% (inactive). Further, the Potency entry in assay [2], in assay [3] and in assay [4] was “inactive” throughout.

Regarding `CCN1\C(=C/C=C/C=C/c2sc3ccccc3[n+]2CC)Sc2ccccc21`, the Potency was 11.2 µM (active) in assay [1], 14.1 µM (active) in assay [2], 18.3 µM (active) in assay [3] and 16.4 µM (active) in assay [4].

`OCc1ccccc1`: the max response in assay [1] was 0.478% (inactive); in assay [5], 7.92% (inactive). Moreover, the result in assay [6] was inactive. Moreover, the Potency entry in assay [2], in assay [3] and in assay [4] was “inactive” in each case.

Consider `C=C(C)C1CC=C(C)CC1` (configuration not stated), for which the max response in assay [1] was 0.817% (inactive); in assay [5], -3.42% (inactive) and -10.2% (inactive). Besides, in assay [6], the outcome was inactive. In addition, the Potency entry in assay [2], in assay [3] and in assay [4] was “inactive” throughout.
